# TWEAK Fn14 block = blocks TWEAK-Fn14 interaction in a reporter cell assay. TWEAK-stimulated Fn14 reporter cells, luciferase luminescence, 8 h. inhibition, % at 10 µM. hit rate 2% among 360,000. AID 1159606; in the data active = inhibition above about 50%
# C8 TRAIL sens = sensitizes caspase-8 expressing cells to TRAIL | NB7+C8 cells + TRAIL, ATPlite viability luminescence | inhibition (viability loss, TRAIL sensitization), % at 10 µM | hit rate 1% among 360,000 | AID 624354;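 active = compounds causing at least 50% loss of cell viability in the single-dose screen, relative to plate controls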
# aSyn UTR inh = MLPCN primary screen, SNCA 5' untranslated region; alpha-synuclein 5'UTR reporter, inhibitor activity; inhibition, % (tested at 7.5 µM); hit rate 0.82% among 300,000; AID 1813; in the data active = inhibition above about 60%;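 also: H4 neuroglioblastoma cells stably carrying SNCA 5'UTR luciferase fusion; 0% = DMSO wells and 100% = positive control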
# TROY NFkB inh = blocks TROY-dependent signaling in reporter cells; inhibition, % at 10 µM; AID 1347056; Q293 LMP1-TROYcd NF-kB luciferase reporter, 4 h; hit rate 0.98% among 360,000;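 active = compounds whose plate-normalised and pattern-corrected inhibition of the luciferase reporter signal at the single screening dose is 50% or more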
# HSP90 refold inh = inhibitors of HSP90 luciferase refolding in rabbit reticulocyte lysate; luciferase refolding luminescence, 3 h; inhibition, % at 5.6 µM; hit rate 0.91% among 290,000;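 active = inhibition above the screen-wide mean plus 3 SD, computed separately per campaign, cut at about 16% in these data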;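 also: 0% = DMSO wells and 100% = 60 µM geldanamycin wells; inhibitors lower the luminescence because luciferase stays unfolded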
# HIF-2a inh = inhibitors of HIF-2a. 786-0 RCC cells HIF-2a reporter, luciferase luminescence, overnight. hit rate 0.72% among 360,000. AID 624352. inhibition, % at 18.8 µM;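 active = inhibition of the luminescence signal of 40% or more relative to plate controls, in a single-dose primary screen at 18.75 µM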
# * marks the source's active call; other numbers are inactive results; · = not tested or not shown. Shown are actives, neighbours in structure and some others; about 3.9% of the full set was active somewhere.
SMILES,TWEAK Fn14 block,C8 TRAIL sens,aSyn UTR inh,TROY NFkB inh,HSP90 refold inh,HIF-2a inh
NC(=S)N/N=C\c1c(OCc2ccccc2Cl)ccc2ccccc12,57*,14,·,22,5,-10
COCc1nn2c(N)c(C#N)cnc2c1-c1ccccc1,-3,-4,24,-7,-2,-31
CC(C)(C)n1nnnc1C(c1cccc(C#N)c1)N1CCCc2ccccc21 (configuration not stated),50*,8,3,38,2,12
O=c1[nH]c(/C(=N\O)c2ccccc2)no1,7,73*,-8,15,6,5
COc1cccc(C(O)c2nc(-c3ccc(N(C)C)cc3)cs2)c1 (configuration not stated),-7,4,·,-16,·,-204
O=C1c2ccc3c4c(ccc(c24)C(=O)N1CCCCO)C(=O)N(CCCCO)C3=O,-57,38,111*,-44,0,-36
C(=N\Nc1nc2ccccc2[nH]1)/c1cccc2cccnc12,26,19,73*,-3,4,-190
CCC(C)(C)C1CCc2[nH]nc(C(=O)NCC3CC3)c2C1 (configuration not stated),-16,2,·,-22,·,-111
O=C(Nc1ccc(F)cc1)c1cc2ccccc2o1,-7,27,-153,-57,2,-242
C[C@H]1CN(c2ccc(Br)cc2)C(=O)[C@@H]1CC(=O)Nc1ccccc1,13,-5,·,-13,·,-7
O=C1COc2ccccc2C(c2nc3ccccc3[nH]2)N1Cc1ccccc1 (configuration not stated),18,-10,·,15,·,18
N#CC1=C(N)Oc2cc(N)ccc2C1c1cccc(Br)c1 (configuration not stated),-4,10,119*,31,1,17
COc1ccc(CN(C(=O)Cc2cccs2)C(C(=O)NC2CCCC2)c2ccncc2)cc1 (configuration not stated),9,-4,7,-12,-1,-12
Cc1cc2nc(-c3ccc(SCC(=O)N4CCOCC4)nc3)[nH]c2cc1C,29,68*,-41,-5,1,-242
Cc1cc(OCC(=O)OCC(=O)c2c(N)n(C)c(=O)n(C)c2=O)ccc1Cl,86*,-2,·,15,·,7
CCc1cccc(C)c1NC(=O)C1CC(=O)N(C2CCCC2)C1 (configuration not stated),3,-3,·,16,·,2
CC(C)C[C@@H](CN)NC(=O)c1nc[nH]c1C(=O)N[C@@H](CC(C)C)C(=O)CNC[C@H](C)NC(=O)c1nc[nH]c1C(=O)N[C@@H](CC(=O)O)C(=O)O,-2,-9,·,-13,·,9
CC(C)c1c(C(=O)N/N=C/c2cccc(OCc3ccc(F)cc3)c2)nnn1-c1nonc1N,49,-2,8,53*,1,-84
COc1ccc(CCNC(=O)c2ccc(Cl)c(S(=O)(=O)N3CCCCCC3)c2)cc1,60*,15,·,44,·,14
O=C1C=C(c2ccc3[nH]ccc3c2)C[C@@H](c2ccc(F)cc2)C1,-12,-9,·,-39,·,-69
CCn1c(SCC(=O)N(C)c2c(N)n(Cc3ccccc3)c(=O)[nH]c2=O)nnc1-c1cccs1,-1,-4,·,10,·,-8
O=C(O)CSCC(=O)N1CCN(c2nc3cc(Cl)ccc3s2)CC1,62*,6,-8,5,2,11
Cc1ccc(-c2nc(-c3ccccn3)no2)cc1Cl,104*,87*,104*,82*,64*,77*
CN(Cc1ccccc1)C(=O)c1ccc(Nc2nc(C(N)Cc3ccccc3)cs2)nc1 (configuration not stated),-13,17,·,0,·,-33
COc1cccc(N(CC(=O)NC(C)(C)C)C(=O)C2CSC(=O)C2)c1 (configuration not stated),4,-5,-18,8,1,12
SMILES,TWEAK Fn14 block,C8 TRAIL sens,aSyn UTR inh,TROY NFkB inh,HSP90 refold inh,HIF-2a inh
COc1ccccc1C=NNC(=O)NN=Cc1ccccc1OC,3,65*,·,-12,·,-181
COc1cccc(C(C)(O)c2nc(-c3cc(F)cc(F)c3)cs2)c1 (configuration not stated),54*,4,·,31,·,14
CCOC(=O)c1sc(NC(=O)Nc2cccc(Cl)c2)cc1C,75*,55*,-110,31,4,-303
C[C@H]1CN([C@@H](C)CO)C(=O)CCCn2cc(nn2)CO[C@@H]1CN(C)C(=O)Nc1ccc(-c2cccs2)cc1,20,-2,·,-5,·,-4
Cc1ccc(NS(=O)(=O)c2ccc(-c3cnc(C4CC4)o3)cc2)c(C)c1,18,13,77*,48,2,12
c1ccc(OCCNc2ccn3nc(-c4ccc(OCCN5CCOCC5)cc4)cc3n2)cc1,54*,14,·,17,·,-22
CN=c1sc(C(=O)Nc2ccccc2)c(C)n1C,-13,2,-47,-3,-5,-7
N#Cc1ccc(CSc2nnc(-c3ccccc3)n2Cc2ccco2)cc1,3,-2,30,-27,-2,-5
O=C(/C=C1\OCc2ccccc21)c1ccccc1,·,25,·,·,·,-166
Cc1c(/C(O)=C2/C(=O)C(=O)N(CCN3CCOCC3)C2c2cccnc2)cnn1-c1ccccc1 (configuration not stated),-4,8,10,8,-7,-9
C(=N\NC1=Nc2cccc3cccc1c23)/c1ccccc1,13,50*,-256,-14,-1,-198
Nc1cccc2nsnc12,4,-4,4,-20,0,11
CSc1nnc(SCC(=O)N(C)c2c(N)n(Cc3ccccc3)c(=O)[nH]c2=O)s1,1,-2,5,-5,·,9
CCOC(=O)CSc1ccc(-c2nc3cc(C)c(C)cc3[nH]2)cn1,42,47,-43,3,2,-57
CC(C)Oc1ccc(F)cc1-c1cc(C(=O)NCc2cc(C(F)(F)F)cc(C(F)(F)F)c2)[nH]n1,51*,13,·,48,·,-24
CCCCCc1c(-c2ccccc2OC)ncn1CCc1ccccc1OC,52*,41,·,56*,·,-46
NNc1nc(-c2ccccc2)nc2sc3c(c12)CCCC3,79*,64*,-65,72*,8,-91
COc1ccc(C2=Nc3ccccc3N(C(=O)c3cnccn3)C2C(=O)NC2CCCC2)cc1 (configuration not stated),·,-15,·,·,·,-154
O=C(Nc1ccc(OCC(F)(F)C(F)F)c(C(F)(F)F)c1)c1ccccc1O,46,58*,42,44,-4,-177
O=C(/C=C/c1ccccc1Cl)OCC(=O)c1ccc[nH]1,-9,1,·,-80,·,-58
O=C(c1ccccc1)c1ncc[nH]1,-10,0,-27,-20,0,-40
CC1(C(=O)NS(=O)(=O)c2cccc(OC(F)F)c2)CCN1C(=O)C/C=C/c1ccccc1 (configuration not stated),3,-19,·,1,·,12
COc1cccc(C(=O)OCC(=O)c2c(N)n(C)c(=O)n(C)c2=O)c1,-5,-18,·,8,·,-14

# Screening results: PubChem, several laboratories
